# Records with an inconclusive call do not appear. Calls of active or inactive are those of the source. Unless noted, calls follow the shape of the dose curve; as a rule, active = well fitted curve in either direction with a large enough effect (not every such curve was filed as active); inconclusive = small, poorly fitted or top-dose-only effect, or another doubt; inactive = flat fitted curve, though single readings scatter.
# Experiments:
# [1] = target: Lysosomal acid glucosylceramidase (Homo sapiens) (UniProt P04062); test: Glucocerebrosidase-p2 (AID 348; in the data active = potency below about 10 µM; also: potency is read from the fitted curve at half-maximal effect); details: purified GBA, blue fluorogenic substrate, 40 min
# Sequence of Lysosomal acid glucosylceramidase (Homo sapiens) (P04062 whole entry, looked up): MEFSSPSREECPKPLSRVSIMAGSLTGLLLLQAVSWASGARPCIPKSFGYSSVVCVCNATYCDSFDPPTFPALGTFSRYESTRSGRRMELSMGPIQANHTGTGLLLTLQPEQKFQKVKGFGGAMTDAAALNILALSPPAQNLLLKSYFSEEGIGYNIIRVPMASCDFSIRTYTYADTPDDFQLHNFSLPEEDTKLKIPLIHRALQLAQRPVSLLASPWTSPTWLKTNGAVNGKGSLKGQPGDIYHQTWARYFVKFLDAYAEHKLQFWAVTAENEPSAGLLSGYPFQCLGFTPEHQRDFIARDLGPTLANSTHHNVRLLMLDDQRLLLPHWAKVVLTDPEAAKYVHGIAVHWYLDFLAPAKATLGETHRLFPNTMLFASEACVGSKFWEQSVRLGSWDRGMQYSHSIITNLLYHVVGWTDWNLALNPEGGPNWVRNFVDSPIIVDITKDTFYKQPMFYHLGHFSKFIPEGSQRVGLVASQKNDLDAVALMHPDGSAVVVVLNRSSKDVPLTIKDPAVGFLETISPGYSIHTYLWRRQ
# Procedure, shortened: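 Compounds titrated from 0.6 nM upwards against 0.2 nM enzyme in pH 5.9 citric acid/KH2PO4, taurocholate, tween-20; blue fluorogenic substrate 80 uM, 40 min room temperature, stopped and read Ex 365/Em 440 for AC50.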
# [2] = AP1 Signaling Pathway (AID 357); details: ME-180 AP-1-bla reporter, EGF-induced, beta-lactamase ratio, 5 h; at 7.69 µM (top of the series) unless noted;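 also: ME-180 reporter cells stimulated with EGF at its EC50 level; % is scaled to controls: 0 for no effect and ±100 for the full control effect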
# Procedure, shortened: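 Modulation of EGF-driven AP-1 transcription was assessed with a beta-lactamase reporter in ME-180 cells. Compound and EC50 EGF were co-incubated 5 hours at 37 °C before 2.5-hour CCF4 loading at room temperature and dual-emission reading.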
# [3] = target: Cytochrome P450 1A2 (Homo sapiens) (UniProt P05177); test: p450-cyp1a2 (AID 410; calls by dose curve;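 also: -100% = full effect of reference inhibitor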); details: recombinant CYP1A2, luciferin-ME demethylation, luminescence; series mostly up to 57 µM
# Sequence of Cytochrome P450 1A2 (Homo sapiens) (P05177 whole entry, looked up): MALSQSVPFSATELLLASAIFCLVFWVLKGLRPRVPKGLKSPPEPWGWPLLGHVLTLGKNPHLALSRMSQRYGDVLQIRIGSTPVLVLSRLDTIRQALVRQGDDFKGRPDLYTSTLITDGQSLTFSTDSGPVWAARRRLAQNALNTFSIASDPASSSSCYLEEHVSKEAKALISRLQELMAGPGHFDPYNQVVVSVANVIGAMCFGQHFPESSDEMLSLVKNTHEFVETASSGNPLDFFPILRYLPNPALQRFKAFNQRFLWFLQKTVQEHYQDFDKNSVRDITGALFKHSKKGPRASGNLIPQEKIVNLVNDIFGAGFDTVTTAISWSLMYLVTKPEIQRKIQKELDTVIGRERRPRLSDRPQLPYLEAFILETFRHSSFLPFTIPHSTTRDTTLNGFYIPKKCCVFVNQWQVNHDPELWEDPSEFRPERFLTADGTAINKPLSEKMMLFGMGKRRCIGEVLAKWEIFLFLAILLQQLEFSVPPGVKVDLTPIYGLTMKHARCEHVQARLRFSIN
# Procedure, shortened: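 20nM CYP1A2 with 100uM Luciferin-ME (at Km) in 100mM KPO4; compound preincubated 10 min, NADPH regeneration added, 60 min at room temperature. Luciferin quantified by luminescence after detection reagent; normalized to 57 uM furafylline.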
# [4] = NFAT Signaling Pathway (AID 444); details: Jurkat NFAT-bla M1, carbachol, beta-lactamase ratio, 5 h; at 7.69 µM (top of the series) unless noted;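 also: carbachol stimulus at about its EC50 of 1 µM final; % is scaled to controls: 0 for no effect and ±100 for the full control effect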
# Procedure, shortened: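 Jurkat cells with NFAT-driven β-lactamase reporter and co-expressed M1 receptor, stimulated with carbachol (final 1 uM, ~EC50), compound titration, 5 h at 37 °C. CCF4 loaded 1 h at RT; 460/530 nm ratio gave %activity and AC50.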
# [5] = Stat Signaling Pathway (AID 446); details: ME-180 SIE beta-lactamase reporter, IL-6 stimulated, 5 h; at 7.69 µM (top of the series) unless noted;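 also: ME-180 cervical cancer cells given 40 pM IL-6 alongside compound; SIE-controlled beta-lactamase reporter measured as 460/530 nm FRET emission ratio; % is scaled to controls: 0 for no effect and ±100 for the full control effect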
# Procedure, shortened: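 Reporter line: ME-180 cervical carcinoma, SIE-beta-lactamase. Treatment: compound with 40 pM IL-6, 5 hrs, 37 C, in low-serum OPTI-MEM with 10 mM HEPES pH 7.3. Detection: 460/530 nm fluorescence.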
# [6] = target: Glucocorticoid receptor (Homo sapiens) (UniProt P04150); test: GR-EFC Redistribution (AID 451; calls by dose curve; also: potency is read from the fitted curve at half-maximal effect); details: CHO-K1 GR-EFC translocation, beta-gal luminescence, 2 h
# Sequence of Glucocorticoid receptor (Homo sapiens) (P04150 whole entry, looked up, the tested form may be a part): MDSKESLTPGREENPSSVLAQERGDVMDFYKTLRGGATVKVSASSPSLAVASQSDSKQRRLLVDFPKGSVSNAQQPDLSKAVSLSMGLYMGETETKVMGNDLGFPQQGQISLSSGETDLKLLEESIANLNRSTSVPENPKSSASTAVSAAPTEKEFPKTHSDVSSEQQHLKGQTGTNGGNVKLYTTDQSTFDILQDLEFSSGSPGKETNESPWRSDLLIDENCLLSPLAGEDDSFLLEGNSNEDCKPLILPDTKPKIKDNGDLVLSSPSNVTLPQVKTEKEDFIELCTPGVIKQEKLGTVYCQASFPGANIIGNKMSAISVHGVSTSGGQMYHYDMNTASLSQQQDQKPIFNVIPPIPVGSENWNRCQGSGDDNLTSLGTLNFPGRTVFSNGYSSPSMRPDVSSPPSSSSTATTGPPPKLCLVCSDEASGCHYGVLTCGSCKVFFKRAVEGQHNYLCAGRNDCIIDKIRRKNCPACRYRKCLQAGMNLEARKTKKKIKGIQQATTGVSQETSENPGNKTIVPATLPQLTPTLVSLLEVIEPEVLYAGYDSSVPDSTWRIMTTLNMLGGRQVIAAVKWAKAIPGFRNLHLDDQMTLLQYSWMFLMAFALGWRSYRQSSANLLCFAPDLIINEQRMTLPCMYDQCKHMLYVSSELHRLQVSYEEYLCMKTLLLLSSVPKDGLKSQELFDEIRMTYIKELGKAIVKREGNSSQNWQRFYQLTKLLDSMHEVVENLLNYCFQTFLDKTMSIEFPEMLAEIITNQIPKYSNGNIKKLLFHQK
# Procedure, shortened: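 CHO-K1 cells expressing nuclear EA and GR-ED fragments of b-gal; compounds titrated up to 46 uM final, 2 h at 37 C. GR nuclear translocation read as complemented b-gal luminescence after 1 h RT detection.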
# [7] = target: Mitogen-activated protein kinase 10 (Mus musculus) (UniProt Q61831); test: JNK3 AlphaScreen Assay (AID 530); details: JNK3 lysate, c-Jun phosphorylation; series mostly up to 57.1 µM;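 also: kinase came from lysate of stimulated human HepG2 cells; signal reports phosphorylation of biotinylated GST-cJun 1-79 at Ser73 with 10 µM ATP; % is scaled to controls: 0 for no effect and ±100 for the full control effect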
# Procedure, shortened: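 Pre-activated (IL-1β/TNFα) JNK3 in HepG2 lysates phosphorylates biotin-GST-cJun(1-79), 10 uM ATP; anti-phospho-cJun(Ser73) AlphaScreen read at room temperature, pH 7.6 Tris buffer. Compounds pre-incubated 15 min as titrations.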
# [8] = target: 3',5'-cyclic-AMP phosphodiesterase 4B (Homo sapiens) (UniProt Q07343); test: qHTS Assay for Inhibitors of PDE-IV (AID 607; active = well fitted activation curve with a large enough effect in the main read-out, with a control signal flat, not every such curve was filed as active; also: % of control where 0% means no effect); details: HEK293 ACTOne CNG channel cells, membrane potential fluorescence; series mostly up to 22.9 µM
# Sequence of 3',5'-cyclic-AMP phosphodiesterase 4B (Homo sapiens) (Q07343 whole entry, looked up): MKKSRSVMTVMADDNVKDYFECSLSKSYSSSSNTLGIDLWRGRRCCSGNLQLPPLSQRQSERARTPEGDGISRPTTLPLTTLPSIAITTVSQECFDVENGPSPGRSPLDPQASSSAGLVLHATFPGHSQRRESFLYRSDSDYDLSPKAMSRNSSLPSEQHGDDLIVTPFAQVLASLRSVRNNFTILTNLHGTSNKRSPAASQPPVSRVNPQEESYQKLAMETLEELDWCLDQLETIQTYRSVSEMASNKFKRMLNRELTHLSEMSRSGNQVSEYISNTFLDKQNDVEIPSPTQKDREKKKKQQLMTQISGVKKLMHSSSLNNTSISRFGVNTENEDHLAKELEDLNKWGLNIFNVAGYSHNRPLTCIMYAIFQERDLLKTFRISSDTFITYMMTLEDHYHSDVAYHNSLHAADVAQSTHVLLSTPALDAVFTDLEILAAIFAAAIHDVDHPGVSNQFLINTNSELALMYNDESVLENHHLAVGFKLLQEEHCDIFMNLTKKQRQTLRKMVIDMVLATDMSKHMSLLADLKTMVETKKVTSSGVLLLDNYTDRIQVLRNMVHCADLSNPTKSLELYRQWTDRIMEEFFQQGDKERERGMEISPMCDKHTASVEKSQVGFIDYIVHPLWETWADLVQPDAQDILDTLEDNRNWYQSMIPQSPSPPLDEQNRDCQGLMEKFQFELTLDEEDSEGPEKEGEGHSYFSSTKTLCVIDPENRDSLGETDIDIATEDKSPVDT
# Procedure, shortened: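 Cell-based read-out of cAMP via a modified cyclic nucleotide-gated channel and membrane potential dye (535/590 nm) in HEK293 cells expressing PDE4 endogenously. Compounds tested up to 22.9 uM final; 100 uM RO 20-1724 reference.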
# [9] = target: Cytochrome P450 2C9 (Homo sapiens) (UniProt P11712); test: qHTS Assay for Inhibitors and Substrates of Cytochrome P450 2C9 (AID 883; active = well fitted curve in the direction sought with a large enough effect; an effect the other way counts as inactive or inconclusive; also: nearly all actives have a fitted effect of over 60% in size; also: potency is read from the fitted curve at half-maximal effect); details: recombinant CYP2C9, luciferin-H luminescence, 60 min; series mostly up to 57.1 µM
# Sequence of Cytochrome P450 2C9 (Homo sapiens) (P11712 whole entry, looked up): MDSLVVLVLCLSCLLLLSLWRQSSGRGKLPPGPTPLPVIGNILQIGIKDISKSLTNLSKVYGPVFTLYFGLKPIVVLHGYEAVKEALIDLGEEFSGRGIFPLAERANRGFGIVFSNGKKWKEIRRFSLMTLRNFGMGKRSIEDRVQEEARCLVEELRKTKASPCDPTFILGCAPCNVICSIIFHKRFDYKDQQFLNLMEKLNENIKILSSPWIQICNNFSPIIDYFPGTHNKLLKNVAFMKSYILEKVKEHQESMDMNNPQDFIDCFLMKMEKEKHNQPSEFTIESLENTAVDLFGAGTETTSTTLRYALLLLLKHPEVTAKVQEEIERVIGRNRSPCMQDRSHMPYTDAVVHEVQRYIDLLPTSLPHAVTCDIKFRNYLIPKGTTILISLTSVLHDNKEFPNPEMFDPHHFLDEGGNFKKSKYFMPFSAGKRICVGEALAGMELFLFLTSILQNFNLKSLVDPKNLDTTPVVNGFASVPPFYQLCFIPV
# Procedure, shortened: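 10nM CYP2C9 + 100uM Luciferin-H (=KM), 25mM KPO4; cpd 10 min 37C; NADPH regen, 60 min 37C; stop/detect with P450 Glo-Buffer 20 min; luminescence. Norm. to 57uM sulphaphenazole as full inhibition.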
# [10] = target: Cytochrome P450 3A4 (Homo sapiens) (UniProt P08684); test: qHTS Assay for Inhibitors and Substrates of Cytochrome P450 3A4 (AID 884; active = well fitted curve in the direction sought with a large enough effect; an effect the other way counts as inactive or inconclusive; also: nearly all actives have a fitted effect of over 50% in size; also: potency is read from the fitted curve at half-maximal effect); details: recombinant CYP3A4, Luciferin-PPXE luminescence; series mostly up to 57.1 µM
# Sequence of Cytochrome P450 3A4 (Homo sapiens) (P08684 whole entry, looked up): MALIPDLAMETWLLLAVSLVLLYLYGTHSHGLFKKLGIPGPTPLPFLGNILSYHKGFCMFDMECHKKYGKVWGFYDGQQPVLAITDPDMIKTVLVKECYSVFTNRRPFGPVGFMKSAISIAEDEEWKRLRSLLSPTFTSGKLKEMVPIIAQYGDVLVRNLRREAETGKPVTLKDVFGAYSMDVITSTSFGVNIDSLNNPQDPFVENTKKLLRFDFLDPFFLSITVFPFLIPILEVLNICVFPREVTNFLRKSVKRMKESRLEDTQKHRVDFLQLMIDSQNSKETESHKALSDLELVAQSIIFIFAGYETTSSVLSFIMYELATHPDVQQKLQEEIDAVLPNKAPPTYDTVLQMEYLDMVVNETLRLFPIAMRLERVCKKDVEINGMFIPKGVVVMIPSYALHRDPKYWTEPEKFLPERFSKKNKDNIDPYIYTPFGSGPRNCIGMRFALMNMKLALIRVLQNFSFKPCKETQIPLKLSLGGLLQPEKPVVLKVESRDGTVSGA
# Procedure, shortened: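 20 nM human CYP3A4 with 25 uM Luciferin-PPXE (at KM) in 200 mM KPO4, preincubated 10 min with compound; NADPH regeneration started a 60 min RT reaction. Luciferin detected by luminescence, normalized to 57 uM ketoconazole as full inhibition.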
# [11] = target: Cytochrome P450 2C19 (Homo sapiens) (UniProt P33261); test: qHTS Assay for Inhibitors and Substrates of Cytochrome P450 2C19 (AID 899; active = well fitted curve in the direction sought with a large enough effect; an effect the other way counts as inactive or inconclusive; also: % is scaled to controls: 0 for no effect and ±100 for the full control effect; nearly all actives have a fitted effect of over 60% in size); details: recombinant CYP2C19, luciferin-H EGE luminescence; series mostly up to 57.1 µM
# Sequence of Cytochrome P450 2C19 (Homo sapiens) (P33261 whole entry, looked up): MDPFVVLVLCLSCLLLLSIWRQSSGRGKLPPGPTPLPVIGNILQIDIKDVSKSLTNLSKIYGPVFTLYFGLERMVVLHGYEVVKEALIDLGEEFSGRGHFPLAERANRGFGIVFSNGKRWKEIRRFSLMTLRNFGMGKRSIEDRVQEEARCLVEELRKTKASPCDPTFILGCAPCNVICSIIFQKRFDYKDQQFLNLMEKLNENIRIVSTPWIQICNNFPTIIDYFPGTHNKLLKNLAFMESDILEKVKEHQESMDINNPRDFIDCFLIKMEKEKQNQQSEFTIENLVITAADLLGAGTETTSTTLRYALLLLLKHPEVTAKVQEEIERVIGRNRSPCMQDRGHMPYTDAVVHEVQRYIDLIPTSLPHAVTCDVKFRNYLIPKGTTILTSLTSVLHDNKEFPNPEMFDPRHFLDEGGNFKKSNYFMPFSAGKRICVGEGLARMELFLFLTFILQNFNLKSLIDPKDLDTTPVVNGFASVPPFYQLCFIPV
# Procedure, shortened: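 Luminescent read-out of luciferin formed from Luciferin-H EGE (10uM, equal to KM). Enzyme 5nM in 50mM KPO4; compound added, 10 min at 37C, then NADPH regenerating system for 60 min at 37C. Full inhibition defined by 57uM ketoconazole.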
# [12] = qHTS Assay for Lipid Storage Modulators (AID 1519; calls by dose curve); details: Drosophila S3 cells, BODIPY lipid droplet/cell ratio, laser cytometry, cells loaded with oleic acid; for activity change, negative = inhibition: at 57.5 µM (top of the series)
# Procedure, shortened: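 Cells seeded at 5,000 per well were treated with compounds over a concentration series and loaded with oleic acid (400 uM, as added). Lipid droplet fluorescence (488 nm excitation, 500-530 nm channel) was read by laser-scanning cytometry and normalized to 20 uM Triacsin C.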
# [13] = Primary qHTS for small molecule stabilizers of the endoplasmic reticulum resident proteome: Secreted ER Calcium Modulated Protein (SERCaMP) assay (AID 1508630; active = well fitted curve in the direction sought with a large enough effect; an effect the other way counts as inactive or inconclusive; also: % is scaled to controls: 0 for no effect and ±100 for the full control effect); details: SH-SY5Y GLuc-SERCaMP (Gaussia luciferase released on ER calcium loss) secretion, thapsigargin, luminescence; series mostly up to 38.4 µM
# Procedure, shortened: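 GLuc-SERCaMP-expressing SH-SY5Y cells, pretreated 16 h with compound, are challenged with thapsigargin to empty ER calcium stores; after 4 h, coelenterazine is added directly to the medium and luminescence is imaged.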
# [14] = target: Cytochrome P450 3A4 (Homo sapiens) (UniProt P08684); test: qHTS Assay for Activators of Cytochrome P450 3A4 (AID 885; active = well fitted curve in the direction sought with a large enough effect; an effect the other way counts as inactive or inconclusive; also: nearly all actives have a fitted effect of over 65% in size); details: recombinant CYP3A4, Luciferin-PPXE luminescence, 60 min; series mostly up to 57.1 µM
# Procedure, shortened: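 Signal was normalized against complete inhibition by 57 uM ketoconazole. The reaction used 20nM CYP3A4 with 25uM Luciferin-PPXE, 10-min compound preincubation and a 60-min NADPH-supported step at RT.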
# [15] = qHTS Assay for Identification of Small Molecule Agonists for Hypoxia Response Element Signaling Pathway (AID 914; active = well fitted activation curve with a large enough effect in the signal ratio, with a control signal flat, not every such curve was filed as active; the % refers to the signal ratio; also: % of control where 0% means no effect); details: ME-180 (cervical carcinoma) HRE-bla reporter, beta-lactamase ratio, CoCl2, 17 h; activation: stronger effect = higher value
# Procedure, shortened: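 HRE-bla ME-180 assay for agonist-like enhancement of an EC50 CoCl2 stimulus: 17 h at 37 degrees Celsius, CCF4 for 2.5 h, ratiometric 460/530 nm signal converted to %Activity and fitted to AC50.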
# [16] = measured here: cell count channel max response
# [17] = measured here: lipid channel max response
Structure (SMILES),Potency [1],"activity change, negative = inhibition [2]",Potency [3],"activity change, negative = inhibition [4]","activity, negative = inhibition [5]",Potency [6],outcome [7],Potency [8],Potency [9],Potency [10],Potency [11],"activity change, negative = inhibition [12]","max response [12, 16]","max response [12, 17]",Potency [13],Potency [14],activation [15]
CC(C)NC(=O)N1CC[C@@]2(CCCN(C(=O)Oc3ccccc3)C2)C1,> 11.4 µM (inactive),6.59% (inactive),inactive,-15.6% (inactive),-4.24% (inactive),> 46 µM (inactive),inactive,inactive,inactive,inactive,inactive,1.37% (inactive),8.74%,17.3%,inactive,,
CS(=O)(=O)N1CCC2(CCN(C(=O)Nc3cccc(C#N)c3)CC2)CC1,> 11.4 µM (inactive),2.04% (inactive),inactive,16.4% (inactive),-21% (inactive),> 46 µM (inactive),inactive,inactive,,,,2.84% (inactive),-15.9%,-10.5%,inactive,,
Cc1noc(C)c1C(=O)N1CCC2(CC1)CN(c1ncccn1)C2,> 11.4 µM (inactive),-8.73% (inactive),inactive,13.3% (inactive),2.57% (inactive),> 46 µM (inactive),inactive,inactive,,,,6.33% (inactive),15.3%,24.4%,inactive,,
CS(=O)(=O)N1CCC2(CCN(c3cccc(-c4ccccc4)c3)CC2)CC1,> 11.4 µM (inactive),-1.25% (inactive),inactive,10.1% (inactive),-21% (inactive),> 46 µM (inactive),inactive,inactive,inactive,,inactive,-1.6% (inactive),19.1%,18.7%,inactive,,
O=C(c1csnn1)N1CCC2(CCCN(c3ccccc3)C2)CC1,> 11.4 µM (inactive),-2.99% (inactive),inactive,1.2% (inactive),-8.69% (inactive),> 46 µM (inactive),inactive,inactive,7.94 µM (active),,,-0.699% (inactive),7.99%,11.5%,inactive,inactive,
COc1ccccc1CN1CC[C@@]2(CCCN(C(C)=O)C2)C1,> 11.4 µM (inactive),-19% (inactive),inactive,19.3% (inactive),1.39% (inactive),> 46 µM (inactive),inactive,inactive,,,,0.807% (inactive),-2.53%,-1%,inactive,,
Cc1noc(C)c1C(=O)N1CCC2(CCCN(C(=O)NC(C)C)C2)CC1,> 11.4 µM (inactive),10.5% (inactive),inactive,8.68% (inactive),-2.07% (inactive),> 46 µM (inactive),inactive,inactive,inactive,,inactive,6.76% (inactive),0.437%,10.1%,inactive,,
COc1ccc(C(=O)N2CCC3(CCCN(Cc4ccncc4)C3)CC2)cc1,> 11.4 µM (inactive),-3.23% (inactive),inactive,-17.9% (inactive),2.74% (inactive),> 46 µM (inactive),inactive,inactive,3.16 µM (active),7.94 µM (active),,3.4% (inactive),2.99%,8.92%,inactive,inactive,
O=C(Nc1ccccc1)N1CCC2(CC1)CCN(C(=O)c1cnccn1)CC2,> 11.4 µM (inactive),-8.59% (inactive),inactive,11.9% (inactive),2.97% (inactive),> 46 µM (inactive),inactive,inactive,,,,6.14% (inactive),7.98%,21.7%,inactive,,
COC(=O)N1CCC2(CC1)CN(C(=O)Nc1ccccc1)C2,> 11.4 µM (inactive),-8.08% (inactive),inactive,8.68% (inactive),1.2% (inactive),> 46 µM (inactive),inactive,inactive,,,,5.14% (inactive),-14.6%,-8.35%,inactive,,
COC(=O)N1CCC2(CCN(C(=O)Nc3ccccc3)CC2)CC1,> 11.4 µM (inactive),-4.41% (inactive),inactive,4.8% (inactive),0.0402% (inactive),> 46 µM (inactive),inactive,inactive,,,,5.74% (inactive),8.07%,17.4%,inactive,,
CC(C)NC(=O)N1CCC2(CC1)CCN(C(=O)c1cc(C(F)(F)F)cc(C(F)(F)F)c1)CC2,> 11.4 µM (inactive),-12% (inactive),inactive,25.7% (inactive),-9.32% (inactive),> 46 µM (inactive),inactive,inactive,inactive,inactive,,-0.11% (inactive),-8.79%,-7.75%,inactive,,9.62% (inactive)
O=C(c1ccco1)N1CCC2(CC1)CCN(c1ccccc1)CC2,> 11.4 µM (inactive),2.89% (inactive),inactive,-1.84% (inactive),-6.6% (inactive),> 46 µM (inactive),inactive,inactive,,,,1.71% (inactive),23.3%,29.9%,inactive,,

# — PubChem BioAssay (NCATS)
